# PubChem BioAssay (EPA / NIEHS)
# Activity calls are given as the source filed them. How the source made its calls: active means hit-call score of the fitted dose curve at least 0.9, where 1 is the maximum; inactive means score below 0.9.
# Experiments:
# Conditions in all cases: mRNA level, 48 h; actives raise or lower the signal
# [1] = read-out: 3-Hydroxy-3-Methylglutaryl-CoA Synthase 2 (HMGCS2), HMGCS2 (gene 3158); test: LTEA_HepaRG_HMGCS2: Life Technologies and Expression Analysis (LTEA) Assay for 3-Hydroxy-3-Methylglutaryl-CoA Synthase 2 (HMGCS2) using HepaRG (AID 2283504)
# Procedure, shortened: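 Differentiated human HepaRG cells were exposed in duplicate for 48 h in serum-free induction medium to eight concentrations (top 100 uM, half-log steps, 0.5% DMSO). HMGCS2 mRNA was quantified by TaqMan qRT-PCR, normalised to ACTB, GAPDH and POLR2A, then fitted bidirectionally against DMSO.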
# [2] = read-out: Insulin Like Growth Factor 1 (IGF1), IGF1 (gene 3479); test: LTEA_HepaRG_IGF1: Life Technologies and Expression Analysis (LTEA) Assay for Insulin Like Growth Factor 1 (IGF1) using HepaRG (AID 2283506)
# Procedure, shortened: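 Differentiated human HepaRG cells were dosed for 48 h in serum-free induction medium with 0.5% DMSO, eight half-log concentrations up to 100 uM, in duplicate. IGF1 mRNA was quantified by qRT-PCR normalized to ACTB, GAPDH, POLR2A; bidirectional fitting versus DMSO.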
# [3] = read-out: Intercellular Adhesion Molecule 1 (ICAM1), ICAM1 (gene 3383); test: LTEA_HepaRG_ICAM1: Life Technologies and Expression Analysis (LTEA) Assay for Intercellular Adhesion Molecule 1 (ICAM1) using HepaRG (AID 2283507)
# Procedure, shortened: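 Differentiated HepaRG cells in serum-free induction medium were exposed in duplicate for 48 h to eight half-log concentrations up to 100 uM in 0.5% DMSO. Transcript levels were measured by qRT-PCR normalized to ACTB, GAPDH and POLR2A; bidirectional fits relative to DMSO.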
# [4] = read-out: Insulin-like growth factor-binding protein 1 (IGFBP1), IGFBP1 (gene 3484); test: LTEA_HepaRG_IGFBP1: Life Technologies and Expression Analysis (LTEA) Assay for Insulin-like growth factor-binding protein 1 (IGFBP1) using HepaRG (AID 2283508)
# Procedure, shortened: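 Differentiated human HepaRG cells in serum-free induction medium were exposed in duplicate for 48 h to eight concentrations, top 100 uM with half-log dilutions, in 0.5% DMSO. Transcript levels came from qRT-PCR normalised to ACTB, GAPDH and POLR2A, fitted bidirectionally against DMSO.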
# [5] = read-out: Interleukin 6 (IL6), IL6 (gene 3569); test: LTEA_HepaRG_IL6: Life Technologies and Expression Analysis (LTEA) Assay for Interleukin 6 (IL6) using HepaRG (AID 2283509)
# Procedure, shortened: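 HepaRG cells exposed in duplicate for 48 h to eight half-log concentrations, top 100 uM, in 0.5% DMSO serum-free induction medium. mRNA measured by qRT-PCR, normalized to ACTB, GAPDH and POLR2A. Bidirectional fit versus DMSO.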
# [6] = read-out: Interleukin 6 Receptor (IL6R), IL6R (gene 3570); test: LTEA_HepaRG_IL6R: Life Technologies and Expression Analysis (LTEA) Assay for Interleukin 6 Receptor (IL6R) using HepaRG (AID 2283510);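 on AC50: TaqMan qRT-PCR signal normalized to ACTB GAPDH and POLR2A housekeeping genes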
# Procedure, shortened: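 Differentiated human HepaRG cells, plated 48 h then switched to serum-free induction medium, were dosed in duplicate for 48 h at eight half-log concentrations up to 100 uM in 0.5% DMSO. IL6R mRNA quantified by qRT-PCR, normalized to ACTB/GAPDH/POLR2A; bidirectional fit versus DMSO.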
# [7] = read-out: Potassium channel subfamily K member 1 (KCNK1), KCNK1 (gene 3775); test: LTEA_HepaRG_KCNK1: Life Technologies and Expression Analysis (LTEA) Assay for Potassium channel subfamily K member 1 (KCNK1) using HepaRG (AID 2283511)
# Procedure, shortened: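 Differentiated HepaRG cells, 48 h exposure in serum-free induction medium with 0.5% DMSO; 8 concentrations, half-log from 100 uM, duplicate. KCNK1 mRNA by qRT-PCR, normalized to ACTB, GAPDH, POLR2A; bidirectional fit vs DMSO.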
# [8] = read-out: Keratin 19 (KRT19), KRT19 (gene 3880); test: LTEA_HepaRG_KRT19: Life Technologies and Expression Analysis (LTEA) Assay for Keratin 19 (KRT19) using HepaRG (AID 2283512)
# Procedure, shortened: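 Differentiated human HepaRG cells, plated 48 h, were exposed in duplicate for 48 h in serum-free induction medium to eight half-log concentrations up to 100 uM in 0.5% DMSO. KRT19 mRNA was quantified by qRT-PCR, normalized to ACTB, GAPDH and POLR2A, and fitted bidirectionally versus DMSO.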
# [9] = read-out: JUN Transcription Factor, JUN (gene 3725); test: LTEA_HepaRG_JUN: Life Technologies and Expression Analysis (LTEA) Assay for JUN Transcription Factor using HepaRG (AID 2283513)
# Procedure, shortened: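 Differentiated HepaRG cells were exposed to chemicals for 48 h in serum-free induction medium, 8 concentrations from 100 uM in half-log steps, 0.5% DMSO vehicle, in duplicate. JUN mRNA was quantified by TaqMan qRT-PCR, normalized to ACTB, GAPDH, POLR2A.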
# [10] = read-out: Lipase C (LIPC), LIPC (gene 3990); test: LTEA_HepaRG_LIPC: Life Technologies and Expression Analysis (LTEA) Assay for Lipase C (LIPC) using HepaRG (AID 2283514)
# Procedure, shortened: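 HepaRG cells, 48 h after plating, treated in duplicate for 48 h in serum-free induction medium over 8 half-log concentrations from 100 uM, 0.5% DMSO. LIPC mRNA by TaqMan qRT-PCR normalized to ACTB/GAPDH/POLR2A; bidirectional fit versus DMSO.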
# [11] = read-out: Lipoprotein lipase (LPL), LPL (gene 4023); test: LTEA_HepaRG_LPL: Life Technologies and Expression Analysis (LTEA) Assay for Lipoprotein lipase (LPL) using HepaRG (AID 2283515)
# Procedure, shortened: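 Differentiated HepaRG cells, plated 48 h, then exposed 48 h in serum-free induction medium to 8 concentrations (top 100 uM, half-log steps) in 0.5% DMSO, duplicate. LPL mRNA measured by qRT-PCR, normalized to ACTB, GAPDH and POLR2A.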
# [12] = read-out: matrix metalloproteinase-10 (MMP10), MMP10 (gene 4319); test: LTEA_HepaRG_MMP10: Life Technologies and Expression Analysis (LTEA) Assay for matrix metalloproteinase-10 (MMP10) using HepaRG (AID 2283517)
# Procedure, shortened: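 Differentiated HepaRG cells in serum-free induction medium exposed 48 h in duplicate to 8-point half-log series up to 100 uM in 0.5% DMSO. mRNA quantified by qRT-PCR, normalised to ACTB, GAPDH, POLR2A; bidirectional fit versus DMSO.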
# MYC, MYC (gene 4609) = test: LTEA_HepaRG_MYC: Life Technologies and Expression Analysis (LTEA) Assay for MYC using HepaRG (AID 2283518)
# Procedure, shortened: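 Differentiated human HepaRG cells, plated 48 h then switched to serum-free induction medium, were exposed in duplicate for 48 h to 8-point half-log series up to 100 uM in 0.5% DMSO. MYC mRNA measured by qRT-PCR, normalized to ACTB/GAPDH/POLR2A.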
# [13] = read-out: matrix metalloproteinase-3 (MMP3), MMP3 (gene 4314); test: LTEA_HepaRG_MMP3: Life Technologies and Expression Analysis (LTEA) Assay for matrix metalloproteinase-3 (MMP3) using HepaRG (AID 2283519)
# Procedure, shortened: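 HepaRG cells (~100,000/well) in serum-free induction medium were dosed in duplicate for 48 h with an 8-point half-log series from 100 uM, 0.5% DMSO. MMP3 mRNA was quantified by Fluidigm TaqMan qRT-PCR, normalized to three housekeeping genes.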
# [14] = read-out: Paternally Expressed 10 (PEG10), PEG10 (gene 23089); test: LTEA_HepaRG_PEG10: Life Technologies and Expression Analysis (LTEA) Assay for Paternally Expressed 10 (PEG10) using HepaRG (AID 2283520)
# Procedure, shortened: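 Differentiated HepaRG cells, plated 48 h then switched to serum-free induction medium, were exposed in duplicate for 48 h to eight half-log concentrations topping at 100 uM in 0.5% DMSO. PEG10 mRNA was quantified by TaqMan qRT-PCR, normalised to ACTB, GAPDH and POLR2A.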
# [15] = read-out: Nuclear factor NF-kappa-B p105 subunit (Homo sapiens) (UniProt P19838); test: LTEA_HepaRG_NFKB1: Life Technologies and Expression Analysis (LTEA) Assay for Nuclear Factor Kappa B Subunit 1 (NFKB1) using HepaRG (AID 2283521);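 on outcome: TaqMan qRT-PCR transcript normalised to ACTB GAPDH and POLR2A housekeeping genes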
# Procedure, shortened: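 Differentiated human HepaRG cells in serum-free induction medium with 0.5% DMSO were exposed for 48 h to eight half-log concentrations, top 100 uM, in duplicate. NFKB1 mRNA measured by Fluidigm TaqMan qRT-PCR, normalised to ACTB, GAPDH and POLR2A; bidirectional fit versus DMSO.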
# [16] = read-out: Protein phosphatase 2A (PPP2R4), PTPA (gene 5524); test: LTEA_HepaRG_PPP2R4: Life Technologies and Expression Analysis (LTEA) Assay for Protein phosphatase 2A (PPP2R4) using HepaRG (AID 2283522)
# Procedure, shortened: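 Differentiated HepaRG cells in serum-free induction medium were exposed in duplicate for 48 h to eight concentrations, top 100 uM with half-log dilutions, in 0.5% DMSO. PPP2R4 mRNA was quantified by TaqMan qRT-PCR, normalized to ACTB, GAPDH and POLR2A.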
# [17] = read-out: Phosphatase and tensin (PTEN), PTEN (gene 5728); test: LTEA_HepaRG_PTEN: Life Technologies and Expression Analysis (LTEA) Assay for Phosphatase and tensin (PTEN) using HepaRG (AID 2283523)
# Procedure, shortened: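 HepaRG cells, 48 h after plating, exposed in duplicate for 48 h in serum-free induction medium to 8 half-log concentrations up to 100 uM (0.5% DMSO). PTEN mRNA by qRT-PCR, normalized to ACTB, GAPDH, POLR2A; bidirectional fit versus DMSO.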
# [18] = read-out: MicroRNA 122 (MIR122), gene 406906; test: LTEA_HepaRG_MIR122: Life Technologies and Expression Analysis (LTEA) Assay for MicroRNA 122 (MIR122) using HepaRG (AID 2283516); further: the transcript read is the microRNA miR-122
# Procedure, shortened: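 Differentiated human HepaRG cells were exposed 48 h in serum-free induction medium to eight half-log concentrations (top 100 uM, 0.5% DMSO). Transcript level was measured by TaqMan qRT-PCR, normalized to ACTB, GAPDH and POLR2A, and fitted bidirectionally versus DMSO.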
# Chain of Nuclear factor NF-kappa-B p105 subunit (Homo sapiens) (P19838 whole entry, looked up): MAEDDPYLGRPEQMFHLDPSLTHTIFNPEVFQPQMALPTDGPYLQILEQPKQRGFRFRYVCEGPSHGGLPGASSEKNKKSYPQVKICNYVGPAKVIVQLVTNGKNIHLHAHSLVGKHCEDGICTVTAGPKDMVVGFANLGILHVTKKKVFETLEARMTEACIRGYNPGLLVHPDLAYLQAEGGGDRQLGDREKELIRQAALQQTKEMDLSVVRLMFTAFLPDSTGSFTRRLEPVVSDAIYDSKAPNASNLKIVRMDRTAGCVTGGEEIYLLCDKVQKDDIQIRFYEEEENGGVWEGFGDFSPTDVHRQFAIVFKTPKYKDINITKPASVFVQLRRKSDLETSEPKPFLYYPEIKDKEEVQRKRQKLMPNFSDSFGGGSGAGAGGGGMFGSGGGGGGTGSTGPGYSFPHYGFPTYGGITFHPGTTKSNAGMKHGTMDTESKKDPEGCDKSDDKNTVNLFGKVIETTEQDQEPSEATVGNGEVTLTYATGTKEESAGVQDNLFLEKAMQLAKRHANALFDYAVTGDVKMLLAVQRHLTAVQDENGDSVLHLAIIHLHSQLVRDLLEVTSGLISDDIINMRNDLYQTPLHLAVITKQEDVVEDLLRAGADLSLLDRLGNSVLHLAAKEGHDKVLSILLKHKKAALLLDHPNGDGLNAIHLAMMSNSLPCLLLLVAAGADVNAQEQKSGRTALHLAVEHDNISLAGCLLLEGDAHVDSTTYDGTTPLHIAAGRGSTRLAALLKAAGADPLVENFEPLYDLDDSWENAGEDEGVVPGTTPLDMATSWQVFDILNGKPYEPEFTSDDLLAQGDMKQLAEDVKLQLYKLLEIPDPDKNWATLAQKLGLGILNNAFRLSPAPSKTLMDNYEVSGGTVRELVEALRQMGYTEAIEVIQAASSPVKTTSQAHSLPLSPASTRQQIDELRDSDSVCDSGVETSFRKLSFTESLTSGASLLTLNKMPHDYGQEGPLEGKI
structure (smiles),measurement,setting,value
O=C(OC[C@H]1O[C@@H](OC(=O)c2cc(O)c(O)c(OC(=O)c3cc(O)c(O)c(O)c3)c2)[C@H](OC(=O)c2cc(O)c(O)c(OC(=O)c3cc(O)c(O)c(O)c3)c2)[C@@H](OC(=O)c2cc(O)c(O)c(OC(=O)c3cc(O)c(O)c(O)c3)c2)[C@@H]1OC(=O)c1cc(O)c(O)c(OC(=O)c2cc(O)c(O)c(O)c2)c1)c1cc(O)c(O)c(OC(=O)c2cc(O)c(O)c(O)c2)c1,AC50,[1],9.74 µM (active)
same,outcome,[2],inactive
same,AC50,[3],6.76 µM (active)
same,AC50,[4],9.51 µM (active)
same,AC50,[5],10.5 µM (active)
same,AC50,[6],15.2 µM (active)
same,outcome,[7],inactive
same,outcome,[8],inactive
same,outcome,[9],inactive
same,AC50,[10],8.46 µM (active)
same,AC50,[11],15.2 µM (active)
same,AC50,[12],9.49 µM (active)
same,AC50,"MYC, MYC (gene 4609)",6.08 µM (active)
same,AC50,[13],15.2 µM (active)
same,AC50,[14],9.75 µM (active)
same,AC50,[15],8.67 µM (active)
same,AC50,[16],3.88 µM (active)
same,outcome,[17],inactive
Cc1ccc(O)cc1,outcome,[1],inactive
same,outcome,[2],inactive
same,outcome,[3],inactive
same,outcome,[4],inactive
same,outcome,[5],inactive
same,outcome,[6],inactive
same,outcome,[7],inactive
same,outcome,[8],inactive
same,outcome,[9],inactive
same,outcome,[10],inactive
same,outcome,[11],inactive
same,outcome,[18],inactive
same,outcome,[12],inactive
same,outcome,"MYC, MYC (gene 4609)",inactive
same,outcome,[14],inactive
same,outcome,[15],inactive
same,outcome,[16],inactive
same,outcome,[17],inactive
CCNc1ccccc1,outcome,[1],inactive
same,outcome,[2],inactive
same,outcome,[3],inactive
same,outcome,[5],inactive
same,outcome,[6],inactive
same,outcome,[7],inactive
same,outcome,[8],inactive
same,outcome,[9],inactive
same,outcome,[10],inactive
same,outcome,[11],inactive
same,outcome,[12],inactive
same,outcome,"MYC, MYC (gene 4609)",inactive
same,outcome,[14],inactive
same,outcome,[15],inactive
same,outcome,[16],inactive
same,outcome,[17],inactive
